USP10 block: human USP10 deubiquitinase inhibition. Q14694. purified USP10, Ub-rhodamine fluorescence, 60 min. inhibition, % at 20 µM. 47,000 compounds, 1.1% hits. AID 1645856
USP8 block: blocks human USP8 ubiquitin-rhodamine cleavage | P40818 | purified USP8, Ub-rhodamine cleavage fluorescence, 30 min | inhibition, % at 20 µM | 47,000 compounds, 4.2% hits
USP30 block: blocks human USP30 ubiquitin-rhodamine cleavage; 47,000 compounds, 5.3% hits; inhibition, % at 25 µM; purified USP30, Ub-rhodamine cleavage fluorescence; Q70CQ3
USP28 block: human USP28 deubiquitinase inhibition; AID 1645857; purified USP28, Ub-rhodamine cleavage fluorescence, 30 min; inhibition, % at 25 µM; 47,000 compounds, 3% hits
USP17 block: human USP17-like deubiquitinase inhibition. A8MUK1. purified USP17, Ub-rhodamine cleavage fluorescence, 3 h. inhibition, % at 50 µM. 47,000 compounds, 6.5% hits. AID 1645855
Numbers without * were called inactive; i = inactive; x = not tested or not shown. Compounds with a hit are over-represented: about 14% of the library has one in this group of screens. No stated cut-off is given here; in the data, active means inhibition above about 30%; inactive means the rest.

SMILES	USP10 block	USP8 block	USP30 block	USP28 block	USP17 block
CCN(CCCNC(=O)c1ccc(Cn2c(=O)[nH]c3ccccc3c2=O)cc1)c1ccccc1	15.9	5.8	3.0	-5.9	58.5*
CC1=C(C(=O)N2CCCCC2)C(c2cccs2)n2c(nc3ccccc32)N1 (centres undefined)	-1.0	-4.5	-85.4	-24.2	-19.3
CCc1nc(SCc2ccc(C)cc2)c2oc3ccccc3c2n1	0.0	4.1	1.5	-6.9	13.7
COc1ccccc1C1c2[nH]c3ccccc3c2C[C@H]2C(=O)N(CC3CCCO3)CC(=O)N12 (some centres undefined)	-5.0	-13.5	-51.8	-11.9	0.0
Cc1cccc(Nc2cc(C3CCN(C(=O)c4cnc[nH]4)CC3)ccn2)n1	1.1	3.3	1.6	-2.2	-0.4
COc1cccc([C@@H]2c3c(C)nn(C)c3NC(=O)[C@H]2NC(=O)c2ccc(Cl)cc2)c1	-3.5	20.6	4.1	34.9*	11.0
Cn1cc(-c2noc(Cc3cccc(C(F)(F)F)c3)n2)ccc1=O	-0.6	8.7	17.5	79.1*	8.9
CC(C)(C)NC(=O)COC(=O)C1(c2cccc(F)c2)CCCC1	0.3	3.4	11.0	-9.8	-1.5
CCc1cccc(C)c1N=C1N=C(N2CCOCC2)N(c2ccc(C)cc2)C12CCCCC2	1.0	8.4	20.6	9.8	9.3
Cc1ccc(NC(=O)CCC(=O)Nc2ccc3nc(N4CCCCC4)cc(C)c3c2)c(Br)c1	1.4	33.3*	34.2*	17.6	63.4*
COc1ccccc1-c1nc(-c2nnn(-c3ccc(C)cc3)c2C)no1	7.1	11.2	-0.1	10.9	7.2
COc1ccc(-n2nnc(-c3nc(-c4ccccc4F)no3)c2N)cc1	4.9	1.2	x	x	51.8*
O=C(CN(CC(=O)NCc1ccccc1Cl)c1nc2ccccc2s1)NCc1ccccc1Cl	36.4*	69.2*	18.7	10.1	14.9
CCn1c(COc2ccccc2OC)nnc1SCc1ccccc1	0.5	3.2	9.0	1.0	-8.6
CCOc1ccc(C(=O)CCC(=O)Nc2cccc(S(=O)(=O)Nc3cccc(Cl)c3)c2)cc1	33.4*	-0.2	-47.1	-3.3	31.8*
Cc1ccc(NC(=O)Cn2cc(S(=O)(=O)c3ccccc3)c(=O)c3ccc(C)nc32)cc1	-7.2	40.6*	i	-186.0	3.8
O=C(CNc1ncnc2sc(-c3ccccc3)cc12)Nc1ccc(F)c(F)c1	1.8	-16.0	-208.4	-40.3	-25.1
COc1ccc(CC(=O)OC(C(=O)c2c[nH]c3ccccc23)c2ccccc2)cc1 (centres undefined)	-9.5	-43.5	-412.8	-111.7	-121.9
Cc1nc(-c2cccc(S(=O)(=O)NC3CCCc4ccccc43)c2)no1 (centres undefined)	0.1	47.1*	11.5	5.9	17.6
Cc1nc(NCc2ccccn2)c2cc(-c3ccccc3)sc2n1	-0.7	30.3*	2.3	-10.6	74.3*
Cc1cc(Cl)ccc1OCC(=O)Nc1ncnc2sc3c(c12)CCCC3	-1.3	-9.0	-50.8	-6.5	25.7
O=C1c2oc3ccccc3c(=O)c2C(c2ccco2)N1c1nc2ccc(F)cc2s1 (centres undefined)	-6.9	-20.2	-50.6	-9.6	-10.7
CN1C(=O)c2cc(NC(=O)c3ccccc3Cl)ccc2Oc2ccccc21	9.2	0.3	9.2	79.8*	2.0
COc1ccc(NC(=O)c2ccc3c(c2)C2C4CCC(C4)C2C(c2ccccc2)N3)cc1 (centres undefined)	6.0	-0.3	39.0*	0.0	11.1
COc1ccc(C)cc1NC(=O)COc1ccc2c(c1)OCO2	4.2	36.6*	-1.5	-4.5	52.2*
SMILES	USP10 block	USP8 block	USP30 block	USP28 block	USP17 block
COc1ccccc1CNC(=O)C1c2ccccc2CC(=O)N1C(C)C (centres undefined)	-4.2	3.8	-2.8	-6.2	3.2
Cc1cccc(NS(=O)(=O)c2cc3n(c2)CCCN(C)C3=O)c1	-0.6	-1.0	-16.5	-1.4	-1.3
Cc1ccc2c(=O)c(C(=O)Nc3ccccc3)cn(CC(=O)NC3CCCCC3)c2n1	1.2	-1.3	9.1	5.3	56.0*
CN(C)C(=O)CS(=O)(=O)c1ccc(Cl)cc1	1.2	13.6	-22.3	1.4	8.7
O=C(O)c1cnc(NCc2ccccn2)nc1-c1cccc(Cl)c1	-3.8	-4.7	-23.3	-18.5	-4.0
Oc1ccc(-c2nc3ccc(Cl)cn3c2NC2CCCCC2)cc1	-2.8	-12.7	-6.1	0.2	67.2*
COc1ccc(-c2nonc2NC(=O)C(c2ccccc2)c2ccccc2)cc1OC	6.4	20.8	50.6*	12.3	0.0
CC(Sc1nnc(-c2ccccc2F)n1Cc1ccccc1)C(=O)N1CCc2ccccc21 (centres undefined)	5.8	16.7	41.9*	17.7	24.1
Cc1cccc(NC2=NC3(CCCC3)N=C(N)N2)c1	-3.5	0.7	6.9	-0.1	0.3
O=C(Cc1cccc(F)c1)NCC(=O)Nc1nc2ccccc2[nH]1	4.5	-10.2	1.8	1.8	20.5
CCOc1ccc(CN2C(=O)c3ccccc3C2C(=O)NCc2ccccc2OC)cc1 (centres undefined)	1.2	16.7	32.6*	14.6	40.0*
Cc1c(C(=O)N2CCN(C)CC2)oc2c1C(=O)CCC2	-2.5	21.4	15.8	8.8	10.7
COc1ccc([N+](=O)[O-])cc1C1N(c2ccccc2)CCN1c1ccccc1	0.8	-16.3	2.9	2.2	31.1*
COc1ccc(C)cc1NC(=O)c1cc(-c2ccncc2)n[nH]1	-4.0	-4.6	-25.0	-9.0	-5.1
CC(=O)Nc1ccc(C2=CSC3=NS(=O)(=O)CCN23)cc1	-1.7	12.5	31.6*	13.4	9.5
CCc1ccc(C2CN3C(=O)N(c4ccccc4)C(=O)[C@]3(C)c3[nH]c4ccccc4c32)cc1 (some centres undefined)	10.5	18.8	0.9	0.0	2.0
COc1ccc(F)cc1S(=O)(=O)N1CCCC(c2nnc(C(F)(F)F)o2)C1 (centres undefined)	0.1	7.5	13.4	2.5	0.1
O=C1/C(=C/c2ccccc2)CC/C1=C\c1ccccc1	8.8	44.3*	16.9	13.8	26.4
CN1Cc2c(C(=O)N3CCCCC3)ncn2-c2ccccc2S1(=O)=O	-2.4	-14.8	-9.4	-7.5	x
CCOc1ccc(-c2csc3ncn(CC(=O)NCc4ccccc4)c(=O)c23)cc1	1.2	-9.2	-86.2	-5.7	36.7*
COc1cccc(CC(=O)Nc2ccc3nc(C)sc3c2)c1	-1.7	-16.4	-12.3	0.4	-10.3
Cc1ccc(-c2cn3ccsc3n2)cc1	0.4	-22.3	-2.9	-0.8	-20.7
Cc1nc(-c2cc(S(=O)(=O)NC3CC3)cn2C)sc1C(=O)N1CCCC1	-0.1	4.5	0.5	-6.1	-6.0
Cn1c(N2CCCCCC2)nc2c1c(=O)n(Cc1ccccc1Cl)c(=O)n2C	0.5	-20.1	-5.0	-6.4	-9.3
CCCC(=O)N1CCC2(CC1)Nc1ccccc1NC2=O	-2.4	87.5*	-13.2	7.0	69.8*
Cc1ccccc1CC(=O)NCC(=O)Nc1nc2ccccc2[nH]1	2.5	6.9	31.8*	26.8	44.3*
O=C(CC1C(=O)N(Cc2cccnc2)c2nc3ccccc3n21)Nc1cccc2ccccc12 (centres undefined)	-1.6	-37.4	22.1	0.3	64.2*

From PubChem
